Laboratory results taken from PMC7862700, “An all-to-all approach to the identification of sequence-specific readers for epigenetic DNA modifications on cytosine”.

Assays:
Experiment in all cases: DAPPL (digital affinity profiling via proximity ligation, sequencing); 10 mM Tris-HCl pH 7.5, 50 mM NaCl, 1 mM DTT, 4% glycerol, room temperature, 30 min; GST-TFs on glutathione beads, 16-mer random dsDNA library, 0.1% formaldehyde crosslink after washing; high values mean tight binding
Details in all cases: protein: recombinant; tags: N-terminal GST; dsDNA, one strand shown
ETV2 = target: T1, ETV2 (Homo sapiens, UniProt O00321 1-342)
T1 sequence: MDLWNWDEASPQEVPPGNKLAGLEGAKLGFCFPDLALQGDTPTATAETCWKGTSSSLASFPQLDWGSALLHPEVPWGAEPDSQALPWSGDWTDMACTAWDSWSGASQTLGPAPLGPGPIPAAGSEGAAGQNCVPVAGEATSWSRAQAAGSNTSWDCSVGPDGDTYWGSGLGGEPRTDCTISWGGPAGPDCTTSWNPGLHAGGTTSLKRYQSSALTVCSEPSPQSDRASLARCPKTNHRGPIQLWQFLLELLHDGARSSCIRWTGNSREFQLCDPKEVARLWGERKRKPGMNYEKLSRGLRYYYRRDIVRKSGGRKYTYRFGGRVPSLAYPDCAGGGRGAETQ
Outline: (§1)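 Human transcription factors fused to GST were expressed in yeast, captured on glutathione beads, given DNA barcodes and pooled with a GST-only negative control. Pools were incubated with 200 nmole of a 16-mer random double-stranded DNA library in Tris/NaCl/DTT/glycerol buffer at room temperature for 30 min. They were then washed, crosslinked with 0.1% formaldehyde, proximity-ligated (BsaI/T4 ligase, 1 h, 37 °C), PCR-amplified and sequenced on an Illumina NextSeq500. Binding signal is each 6-mer's read frequency for a factor divided by its frequency for the GST control.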

ELF3 = target: T2, ELF3 (Homo sapiens, UniProt P78545 1-371)
T2 sequence: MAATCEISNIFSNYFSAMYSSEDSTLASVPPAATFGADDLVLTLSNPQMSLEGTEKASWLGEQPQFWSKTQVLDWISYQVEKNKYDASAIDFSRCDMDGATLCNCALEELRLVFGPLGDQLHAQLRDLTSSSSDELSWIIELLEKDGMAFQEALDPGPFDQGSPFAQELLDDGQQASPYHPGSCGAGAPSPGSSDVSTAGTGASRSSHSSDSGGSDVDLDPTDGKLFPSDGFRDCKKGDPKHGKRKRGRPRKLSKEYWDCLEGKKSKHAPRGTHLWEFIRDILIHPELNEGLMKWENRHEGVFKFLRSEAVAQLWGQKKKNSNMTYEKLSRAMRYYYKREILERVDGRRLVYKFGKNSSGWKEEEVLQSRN
Outline: as §1

ETV1 = ETV1 (Homo sapiens, UniProt P50549 1-477)
Outline: as §1

ERF = target: T3, ERF (Homo sapiens, UniProt P50548 1-548)
T3 sequence: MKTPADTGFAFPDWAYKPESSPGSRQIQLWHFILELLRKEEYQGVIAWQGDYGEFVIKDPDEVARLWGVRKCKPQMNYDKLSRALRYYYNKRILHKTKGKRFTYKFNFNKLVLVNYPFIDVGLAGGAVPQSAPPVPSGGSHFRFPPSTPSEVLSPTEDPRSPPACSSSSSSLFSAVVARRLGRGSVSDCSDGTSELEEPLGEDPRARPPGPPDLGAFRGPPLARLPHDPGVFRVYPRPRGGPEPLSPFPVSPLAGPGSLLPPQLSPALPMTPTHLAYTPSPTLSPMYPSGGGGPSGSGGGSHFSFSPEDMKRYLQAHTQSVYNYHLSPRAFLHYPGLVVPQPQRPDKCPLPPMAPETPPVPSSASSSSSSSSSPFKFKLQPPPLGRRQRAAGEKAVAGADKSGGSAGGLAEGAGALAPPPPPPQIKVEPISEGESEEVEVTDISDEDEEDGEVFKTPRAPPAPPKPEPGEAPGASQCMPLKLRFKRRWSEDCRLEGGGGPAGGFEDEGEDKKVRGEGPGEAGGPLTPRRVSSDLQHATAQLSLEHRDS
Outline: as §1

ETV3L = target: T4, ETV3L (Homo sapiens, UniProt Q6ZN32 1-361)
T4 sequence: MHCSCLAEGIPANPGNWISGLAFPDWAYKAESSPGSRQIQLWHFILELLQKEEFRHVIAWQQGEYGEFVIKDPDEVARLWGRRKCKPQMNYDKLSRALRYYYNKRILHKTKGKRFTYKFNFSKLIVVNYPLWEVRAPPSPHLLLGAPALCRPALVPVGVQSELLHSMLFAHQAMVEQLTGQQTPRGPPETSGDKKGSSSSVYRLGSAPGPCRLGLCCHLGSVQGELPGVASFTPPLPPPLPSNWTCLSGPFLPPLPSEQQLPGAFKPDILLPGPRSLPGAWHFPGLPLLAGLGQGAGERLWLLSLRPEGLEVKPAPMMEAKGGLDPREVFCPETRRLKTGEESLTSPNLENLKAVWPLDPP
Outline: as §1

ETS2 = target: T5, ETS2 (Homo sapiens, UniProt P15036 1-469)
T5 sequence: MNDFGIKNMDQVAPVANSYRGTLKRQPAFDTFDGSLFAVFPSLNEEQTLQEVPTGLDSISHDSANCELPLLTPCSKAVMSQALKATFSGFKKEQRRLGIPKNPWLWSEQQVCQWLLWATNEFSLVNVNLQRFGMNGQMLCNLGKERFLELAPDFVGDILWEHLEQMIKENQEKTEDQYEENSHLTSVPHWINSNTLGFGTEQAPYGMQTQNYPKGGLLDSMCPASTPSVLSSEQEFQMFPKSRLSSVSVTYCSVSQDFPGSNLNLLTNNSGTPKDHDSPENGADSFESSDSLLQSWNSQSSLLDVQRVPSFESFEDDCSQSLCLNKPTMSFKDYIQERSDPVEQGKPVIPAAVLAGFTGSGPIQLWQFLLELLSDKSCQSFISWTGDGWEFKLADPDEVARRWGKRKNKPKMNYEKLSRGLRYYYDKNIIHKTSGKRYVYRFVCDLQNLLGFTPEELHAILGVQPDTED
Outline: as §1

SPDEF = target: T6, SPDEF (Homo sapiens, UniProt O95238 1-335)
T6 sequence: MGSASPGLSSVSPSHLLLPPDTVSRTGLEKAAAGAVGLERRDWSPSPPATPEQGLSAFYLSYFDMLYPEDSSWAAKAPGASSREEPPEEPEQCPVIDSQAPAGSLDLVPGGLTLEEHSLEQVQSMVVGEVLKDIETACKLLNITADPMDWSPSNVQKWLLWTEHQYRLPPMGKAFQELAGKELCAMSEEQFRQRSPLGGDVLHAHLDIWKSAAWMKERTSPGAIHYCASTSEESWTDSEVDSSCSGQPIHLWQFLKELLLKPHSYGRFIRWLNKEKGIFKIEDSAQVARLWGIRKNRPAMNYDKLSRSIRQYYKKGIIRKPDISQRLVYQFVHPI
Outline: as §1

ETV7 = target: T7, ETV7 (Homo sapiens, UniProt Q9Y603 1-341)
T7 sequence: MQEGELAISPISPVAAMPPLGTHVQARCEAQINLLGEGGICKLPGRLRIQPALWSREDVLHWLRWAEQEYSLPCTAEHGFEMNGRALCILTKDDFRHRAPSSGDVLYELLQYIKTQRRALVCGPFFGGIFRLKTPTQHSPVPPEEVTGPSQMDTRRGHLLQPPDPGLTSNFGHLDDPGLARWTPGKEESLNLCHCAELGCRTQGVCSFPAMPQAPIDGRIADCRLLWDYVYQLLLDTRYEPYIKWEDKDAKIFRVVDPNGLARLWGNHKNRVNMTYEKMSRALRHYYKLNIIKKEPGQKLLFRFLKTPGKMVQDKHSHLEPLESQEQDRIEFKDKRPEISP
Outline: as §1

ETV3 = target: T8, ETV3 (Homo sapiens, UniProt P41162-2 1-143)
T8 sequence: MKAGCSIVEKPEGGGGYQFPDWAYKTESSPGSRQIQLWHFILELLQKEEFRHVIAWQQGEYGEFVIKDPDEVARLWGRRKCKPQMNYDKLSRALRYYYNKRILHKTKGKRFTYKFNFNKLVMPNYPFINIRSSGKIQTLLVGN
Outline: as §1

ETV6 = ETV6 (Homo sapiens, UniProt P41212 1-452)
Outline: as §1

ETV6, sequence (P41212 whole entry): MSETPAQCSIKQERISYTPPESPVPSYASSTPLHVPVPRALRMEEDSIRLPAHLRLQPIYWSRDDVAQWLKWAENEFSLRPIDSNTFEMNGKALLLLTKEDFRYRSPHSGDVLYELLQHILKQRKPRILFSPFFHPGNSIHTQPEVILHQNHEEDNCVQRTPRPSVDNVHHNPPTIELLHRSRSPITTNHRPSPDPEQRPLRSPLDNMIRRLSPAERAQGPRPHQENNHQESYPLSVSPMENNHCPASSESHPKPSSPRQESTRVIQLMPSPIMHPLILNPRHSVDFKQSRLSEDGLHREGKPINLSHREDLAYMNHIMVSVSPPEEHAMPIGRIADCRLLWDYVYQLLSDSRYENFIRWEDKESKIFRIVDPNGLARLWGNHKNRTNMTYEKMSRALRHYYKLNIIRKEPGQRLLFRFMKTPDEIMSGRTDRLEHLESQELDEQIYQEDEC
ETV1, sequence (P50549 whole entry): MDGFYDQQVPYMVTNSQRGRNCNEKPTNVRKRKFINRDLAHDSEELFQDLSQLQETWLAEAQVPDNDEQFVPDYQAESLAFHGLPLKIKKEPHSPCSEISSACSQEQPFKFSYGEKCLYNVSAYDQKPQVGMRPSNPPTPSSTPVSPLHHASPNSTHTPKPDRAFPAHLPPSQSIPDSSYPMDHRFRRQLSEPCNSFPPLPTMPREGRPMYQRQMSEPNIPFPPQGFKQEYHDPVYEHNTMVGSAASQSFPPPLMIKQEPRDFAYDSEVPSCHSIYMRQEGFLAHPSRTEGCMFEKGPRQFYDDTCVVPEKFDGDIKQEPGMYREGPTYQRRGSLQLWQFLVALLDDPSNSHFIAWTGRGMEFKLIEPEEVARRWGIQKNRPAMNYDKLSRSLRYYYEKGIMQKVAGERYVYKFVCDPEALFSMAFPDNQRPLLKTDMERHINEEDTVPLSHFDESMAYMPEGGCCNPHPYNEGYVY

CCCAAA
binding signal (ETV2): 1.3 fold enrichment (6-mer frequency, TF over GST control)
binding signal (ELF3): 1.2 fold enrichment (6-mer frequency, TF over GST control)
binding signal (ETV1): 1.08 fold enrichment (6-mer frequency, TF over GST control)
binding signal (ERF): 1.11 fold enrichment (6-mer frequency, TF over GST control)
binding signal (ETV3L): 1.12 fold enrichment (6-mer frequency, TF over GST control)
binding signal (ETS2): 1.02 fold enrichment (6-mer frequency, TF over GST control)
binding signal (SPDEF): 1.06 fold enrichment (6-mer frequency, TF over GST control)
binding signal (ETV7): 1.09 fold enrichment (6-mer frequency, TF over GST control)
binding signal (ETV3): 1.02 fold enrichment (6-mer frequency, TF over GST control)
binding signal (ETV6): 1.1 fold enrichment (6-mer frequency, TF over GST control)
